Measurements reported in paper PMC4336329 (PLoS ONE, 2015).
About 14,000 (4.5%) of roughly 310,000 compounds showed an effect of 50% or more. The effect is printed as a negative number. The full list was thinned out, with strong results kept by preference.

biological target: human ether-à-go-go-related gene (hERG) potassium channel (human, UniProt Q12809); experiment: primary screen, population patch clamp on CHO cells stably expressing hERG; higher = less effect of the substance
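Also: peak tail current of the secondary pulse compared with the same well before compound.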

human ether-à-go-go-related gene (hERG) potassium channel, sequence (Q12809 whole entry, looked up): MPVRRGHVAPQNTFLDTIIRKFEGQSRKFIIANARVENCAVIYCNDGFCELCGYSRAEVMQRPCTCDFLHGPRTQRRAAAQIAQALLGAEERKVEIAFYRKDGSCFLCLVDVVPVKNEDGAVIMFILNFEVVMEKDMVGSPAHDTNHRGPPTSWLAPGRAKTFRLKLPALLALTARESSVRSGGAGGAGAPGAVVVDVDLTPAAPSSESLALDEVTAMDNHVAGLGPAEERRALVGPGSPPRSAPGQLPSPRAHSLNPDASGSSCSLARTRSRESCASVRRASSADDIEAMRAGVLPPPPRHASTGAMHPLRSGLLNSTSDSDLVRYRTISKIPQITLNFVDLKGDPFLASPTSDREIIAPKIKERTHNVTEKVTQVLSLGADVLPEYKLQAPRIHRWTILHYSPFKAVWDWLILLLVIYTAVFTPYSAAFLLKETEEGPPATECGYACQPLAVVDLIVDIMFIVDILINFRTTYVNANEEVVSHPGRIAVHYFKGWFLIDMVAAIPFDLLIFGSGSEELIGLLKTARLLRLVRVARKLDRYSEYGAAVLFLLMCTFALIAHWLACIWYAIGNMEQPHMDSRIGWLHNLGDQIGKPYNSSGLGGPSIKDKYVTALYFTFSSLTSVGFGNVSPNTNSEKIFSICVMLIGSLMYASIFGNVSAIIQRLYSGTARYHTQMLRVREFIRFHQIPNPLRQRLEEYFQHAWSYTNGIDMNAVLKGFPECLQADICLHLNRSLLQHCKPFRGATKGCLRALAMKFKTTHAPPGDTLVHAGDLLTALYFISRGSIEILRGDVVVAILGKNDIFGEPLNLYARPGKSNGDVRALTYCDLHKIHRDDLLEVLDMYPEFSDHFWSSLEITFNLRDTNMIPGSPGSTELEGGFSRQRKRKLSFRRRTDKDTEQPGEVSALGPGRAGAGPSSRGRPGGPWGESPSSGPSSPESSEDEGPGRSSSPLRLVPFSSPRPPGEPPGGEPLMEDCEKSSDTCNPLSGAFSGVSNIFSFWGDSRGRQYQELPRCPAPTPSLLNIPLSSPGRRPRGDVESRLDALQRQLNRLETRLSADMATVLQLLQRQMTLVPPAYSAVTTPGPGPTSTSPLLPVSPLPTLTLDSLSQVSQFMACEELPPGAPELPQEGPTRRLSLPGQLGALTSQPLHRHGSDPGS

Row | Structure (SMILES) | hERG current change (%, negative = inhibition) at 10uM [%]
1 | Cc1nc2ccccc2c(=O)n1/N=C/c1ccccc1 | -0.523
2 | CC(=O)c1ccc(N2CCN(C(=O)[C@H](C)NC(=O)c3ccccc3Cl)CC2)cc1 | -9.57
3 | CCc1cccc2c(C(=O)CCl)c[nH]c12 | -14.3
4 | O=C(CNC(=S)N(CCCN1CCOCC1)Cc1cccs1)NCCN1CCOCC1 | 9.17
5 | CN(C)CCNC(C(=O)Nc1cc(Cl)cc(Cl)c1)c1ccccc1 (stereo not drawn) | -45.6
6 | COc1ccc(CC2(CO)CCN(S(=O)(=O)c3c(C)nn(C)c3Cl)CC2)cc1 | 14.7
7 | O=C(NC1CCN(Cc2ccc(F)cc2)CC1)c1ccccc1 | -50.2
8 | OC(COc1ccc(Cl)cc1)CN1CCN(c2ccccn2)CC1 (stereo not drawn) | -68
9 | O=S(=O)(NCc1ccccc1)c1ccc(Cl)c(S(=O)(=O)NCc2ccccc2)c1 | -33
10 | Cc1cc(C)c(NC(=O)CNC(=O)c2ccc(-n3cncn3)c([N+](=O)[O-])c2)c(C)c1 | -12.8
11 | CCCCC(CC)C(=O)Nc1cc(C(=O)NCc2ccc(C)cc2)ccc1N1CCC2(CC1)CC(c1cccc(Br)c1)=NO2 (stereo not drawn) | 17.6
12 | CC1CN(c2nc(Nc3ccccc3)nc(N)c2[N+](=O)[O-])CC(C)O1 (stereo not drawn) | -22.2
13 | CC(=O)c1cccc(NS(=O)(=O)c2cc3c(cc2C)N(C(C)=O)CCO3)c1 | 14.3
14 | CCOC(=O)c1nnn(-c2nonc2-c2ccccc2)c1C | -25.2
15 | CC(C)NCCCOc1ccc(Cl)cc1Br.O=C(O)C(=O)O | -54.4
16 | CCOC(=O)c1sc(NC(=O)CSc2ncn(-c3ccccc3)n2)nc1C | 7.23
17 | Cc1onc(-c2c(F)cccc2Cl)c1C(=O)Nc1cccc2nsnc12 | -20.6
18 | N#CC(Sc1ccccn1)c1ccc(Cl)cc1 (stereo not drawn) | -18.2
19 | Cn1c(=O)c2c(nc(CN3CCN(Cc4ccccc4)CC3)n2Cc2cccc(Cl)c2)n(C)c1=O | -59.2
20 | COc1ccc(-c2nn3c(C4CCCCC4)nnc3s2)cc1OC | -15.2
21 | CC1CCN(S(=O)(=O)N2CCC(C(=O)NCCc3ccccc3)CC2)CC1 | 2.8
22 | O=C(Nc1ccc(-c2csnn2)cc1)C(Cl)(Cl)Cl | 17.5

Row | Structure (SMILES) | hERG current change (%, negative = inhibition) at 10uM [%]
23 | O=C(c1ccccc1Cl)N(Cc1ccc(Cl)c(Cl)c1)N1C(=O)CCCC1=O | -6.37
24 | CC(=O)NCCc1nc2cc(NC(=O)c3ccc(F)cc3)ccc2n1C | 9.6
25 | O=C(Nc1ccccc1)C1CCCN(C(=O)c2ccc(F)cc2)C1 (stereo not drawn) | -51.8
26 | CC(=O)Nc1ccccc1C(=O)OCC(=O)c1ccccc1Cl | -12
27 | N/C(=N\OC(=O)COc1ccc(Cl)cc1Br)c1cccnc1 | -8.3
28 | COc1ccc(CCN2C(=O)CC(Cc3ccccc3)C2=O)cc1OC (stereo not drawn) | -17.2
29 | Cc1ccc(N2CCN(CC(O)COC3CCCCC3)CC2)cc1 (stereo not drawn) | -56.1
30 | O=C(O)c1ccc(NC(=O)c2cccc(C(=O)Nc3ccc(C(=O)O)cc3)c2)cc1 | 7.31
31 | CCN(CC)c1ccc(-c2sc(Nc3ccccc3)n[n+]2-c2ccc(F)cc2)cc1.[Cl-] | -71.6
32 | Clc1cccc(CSc2ccc(-c3cccnc3)nn2)c1 | -67.3
33 | CCCCNC(=O)CNC(=S)N(CCCN1CCOCC1)Cc1cccs1 | -27.4
34 | CC(=O)Oc1ccc(C(=O)Nc2cccc(-c3nnc(-c4ccco4)o3)c2)cc1 | 0.775
35 | CC(OC(=O)c1ccccc1C(=O)N(C)c1ccccc1)C(=O)Nc1ccc(C(N)=O)cc1 (stereo not drawn) | -4.36
36 | CCOC(=O)c1c(-c2ccccc2)csc1NC(=O)c1nn(CC)cc1Br | 6.4
37 | COc1ccc(C(NC(=O)CN2CCCCCC2)c2ccc(OC)cc2)cc1 | -65.9
38 | C[n+]1c(-c2ccccc2)cc(-c2ccc(O)cc2)cc1-c1ccccc1.[O-][Cl+3]([O-])([O-])[O-] | -61.4
39 | Cc1ccc(S(=O)(=O)N(C)Cc2cc3ccccc3[nH]c2=O)cc1 | -15.7
40 | CCOc1ccc(/C=N/NC2=NCCCCC2)cc1 | -69.3
41 | CCC[N+]1(CC#CCC(c2ccccc2)c2ccccc2)CCCCC1.[Br-] | -66.7
42 | COc1ccccc1C(=O)Nc1ccnn1C1CCN(Cc2ccccc2OCCO)CC1 | -78.7
43 | COCCNC(=O)C(c1ccco1)N(C(=O)Cn1nnc2ccccc21)c1cc(C)ccc1C (stereo not drawn) | -4.75
44 | COc1ccc(N2CCN(C(=O)C3CCCN3S(=O)(=O)c3cccc4nsnc34)CC2)cc1 (stereo not drawn) | -30.6

Row | Structure (SMILES) | hERG current change (%, negative = inhibition) at 10uM [%]
45 | CN1CC(=O)N=C1N.Cl | -50.1
46 | Cc1ccc(-c2c(C#N)c(N)nc3c2CCCCC3)o1 | -5.84
47 | Nc1nc(NCc2ccccc2)nc(NCc2ccccc2)c1[N+](=O)[O-] | 16.2
48 | COc1ccc(NC(=O)CN2CCN(S(=O)(=O)c3ccc(C(C)C)cc3)CC2)cc1OC | -66.5
49 | CC/C(=C\c1oc2cc3ccccc3cc2[n+]1CC)Nc1ccccc1.[I-] | -78.1
50 | C=CCNc1nc(N2CCOCC2)c(C#N)c2c1CN(C)CC2 | -14.1
51 | COc1ccc(C(=O)NC(=S)NCc2cccnc2)cc1Br | -23.9
52 | O=S(=O)(/N=C(/Nc1cccc2ccccc12)c1ccc(F)cc1)c1ccccc1 | -42.8
53 | COc1cc(C2NC(=O)CCC2[N+](=O)[O-])cc(OC)c1OC (stereo not drawn) | 29.6
54 | COc1cc(/C=N/NC(=O)COc2ccccc2[N+](=O)[O-])ccc1OC(=O)c1ccco1 | -1.29
55 | Cc1ccc(CN(CC(=O)NCc2ccccn2)S(=O)(=O)c2ccccc2)cc1 | -23.9
56 | COc1cc2c(cc1OC)C1=C(C#N)CCC(=O)N1CC2 | 5.55
57 | Cc1ccc(-c2c(C(=O)N/N=C/c3cccs3)nnn2-c2nonc2N)cc1 | 29.8
58 | COc1ccc(F)c(CN2CCCC(CO)(Cc3cccc(Cl)c3)C2)c1 (stereo not drawn) | -30.6
59 | O=C(CN1CCN(C(=O)c2ccco2)CC1)Nc1ccc(Br)cc1 | 5.38
60 | O=C(Nc1ccccn1)C1COc2ccccc2O1 (stereo not drawn) | 16.1
61 | Cc1cc(C)nc(NS(=O)(=O)c2ccc(N3Cc4ccccc4C3=O)cc2)n1 | 12.2
62 | O=C(CN(Cc1ccco1)S(=O)(=O)c1cccs1)Nc1ccccc1C(F)(F)F | -32.8
63 | CC(C)COc1ccc(C(=O)CCN2CCCCC2)cc1.Cl | -41.4
64 | CCS(=O)(=O)NCc1nnc2n1-c1ccc(Br)cc1C(c1ccccc1Cl)=NC2 | -49
65 | FC(F)(F)c1nnc2ccc(NCc3ccccc3)nn12 | 8.9
66 | Cc1ccc(S(=O)(=O)N2CCOCC2)cc1C(=O)OCCOc1cccc(Cl)c1 | -9.45
